# Measured values as given in the supplement of paper PMC9135407.
# “And” between values parts separate entries of the source, which are not always exact repeats. Equal entries are not always repeated. Structures can show the parent of a compound that is named as a salt. The whole screen tested about 5,800 compounds, of which about 620 (11%) showed activity. This excerpt belongs to a sample that is enriched for actives. Values without a mark were called inactive.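 How the source made its calls: active = score above a cut-off or among the top three wells of a plate; in these data no inactive exceeds 0.85.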
# Test system: primary human hepatic stellate cells (donor 1)
# Assay: scaled lipid accumulation score (0 = DMSO-like, 1 = nortriptyline-like); higher = stronger HSC inactivation (lipid re-accumulation), active = hit call of the paper
# Details: 48 h
# [1] = library stock concentration: 10 mM
# [2] = library stock concentration: 1 mM
# [3] = library stock concentration: 3.33 mM
# [4] = library stock concentration: 400 uM
# [5] = library stock concentration: 2 mM
compound,measurement,setting,value
Cc1nccnc1N1CCCCC1,scaled lipid accumulation score,[1],≤ 0
CCCCCC/C=C\CCCC(=O)CC(=O)N[C@H]1CCOC1=O [N-3-oxo-tetradec-7(Z)-enoyl-L-Homoserine lactone],scaled lipid accumulation score,[2],≤ 0
Cc1ccc(-c2c(-c3nn(C)c4ncnc(N5CC[C@H](N6CCCCC6)C5)c34)cnn2C)cc1,scaled lipid accumulation score,[3],≤ 0
same,scaled lipid accumulation score,[1],0.091
"CCCCCC(=O)CC[C@H]1[C@H](O)CC(=O)[C@@H]1CCCCCCC(=O)O [13,14-dihydro-15-keto Prostaglandin E1]",scaled lipid accumulation score,[2],≤ 0
Cc1cc(Nc2nc(N[C@@H](C)c3ccc(F)cc3)c(C#N)cc2F)n[nH]1,scaled lipid accumulation score,[4],≤ -0.005
same,scaled lipid accumulation score,[5],≤ -0.005
same,scaled lipid accumulation score,[3],≤ 0
same,scaled lipid accumulation score,[1],0.387 and 0.197
O=S(=O)(NO)c1ccccc1 [Piloty's Acid],scaled lipid accumulation score,[2],≤ 0
Cn1cnc2cc3c(Nc4cccc(Br)c4)ncnc3cc21,scaled lipid accumulation score,[3],0.044
CCCCCC=CCC=CCCCCCCCC(=O)OC(CO)CO [2-Linoleoyl Glycerol],scaled lipid accumulation score,[2],0.053
C[C@@H]1C[C@H]2O[C@@H]2/C=C\C=C\C(=O)Cc2c(Cl)c(O)cc(O)c2C(=O)O1 [Radicicol],scaled lipid accumulation score,[2],0.383
O=C(O)CCC/C=C\C[C@@H]1[C@@H](CCC(=O)CCc2ccccc2)[C@H](O)C[C@@H]1O [15-keto Latanoprost (free acid)],scaled lipid accumulation score,[2],≤ 0
CNCc1cn(C2CCN(CCC(C)CC(C)(C)C)CC2)nn1 (centres undefined),scaled lipid accumulation score,[1],1.05 (active)
CCCCC(CC)CN1CCC(n2cc(CNC)nn2)CC1 (centres undefined),scaled lipid accumulation score,[1],0.988 (active)
CCCCC(CC)CN1CN(CC(CC)CCCC)CC(C)(N)C1 (centres undefined) [Hexetidine],scaled lipid accumulation score,,≤ 0
same,scaled lipid accumulation score,[1],0.342
CCCCc1ccc(N=CNO)c(C)c1,scaled lipid accumulation score,[2],0.03
CC(O)(CC(=O)O)CC(=O)O,scaled lipid accumulation score,[1],0.023
CC1(C)[C@H]2CC[C@@]1(C)C(=O)C2 [1r-camphor],scaled lipid accumulation score,[1],≤ 0
O=C(O)[C@H](O)c1ccccc1 [R-(-)-Mandelic Acid],scaled lipid accumulation score,[2],0.02
CSC(=N)NCCC[C@H](N)C(=O)O [S-Methyl-L-thiocitrulline acetate],scaled lipid accumulation score,[1],≤ -0.02
O=C(Nc1ncc(SCCN2CCCC2)s1)[C@]1(c2ccc(S(=O)(=O)C3CC3)cc2)C[C@@H]1C1CCCCC1,scaled lipid accumulation score,[3],1.12 (active)
O=C(Nc1ncc(SCCN2CCCC2)s1)[C@]1(c2ccc(S(=O)(=O)C3CC3)cc2)C[C@H]1C1CCCCC1,scaled lipid accumulation score,[1],0.143
Cn1cccc1/C=C1\C(=O)NC(=O)c2ccccc21,scaled lipid accumulation score,[1],0.017
O=C(Nc1ccccc1)N[C@@H]1C[C@@H](C(=O)O)Nc2cc(Cl)cc(Cl)c21,scaled lipid accumulation score,[1],≤ 0
CC(N)(C(=O)O)c1ccc(C(=O)O)cc1 (centres undefined),scaled lipid accumulation score,[1],0.151
NC(=O)c1c(NC(=O)C2CC2)sc2c1CCCC2,scaled lipid accumulation score,library stock concentration: 80 uM,≤ -0.001
same,scaled lipid accumulation score,[4],≤ -0.001
same,scaled lipid accumulation score,[5],≤ -0.001
same,scaled lipid accumulation score,[1],0.118
"CCN(CC)C(=O)c1ccc(Nc2nc(OCC3CCCCC3)c3[nH]cnc3n2)cc1 [Cdk2 Inhibitor IV, NU6140]",scaled lipid accumulation score,[3],≤ 0
CC1OC2(CS1)CN1CCC2CC1 (centres undefined) [Cevimeline hydrochloride],scaled lipid accumulation score,[1],≤ 0
